This note sets out measurements from the supplement of paper PMC10037445.

SMILES strings stand for the structures. Several values for one entry are separate records, joined by “and”; a condition that tells them apart may be missing. Equal values may be shown once. Over roughly 2,900 compounds, “NF-kB SEAP reporter activity, fold change vs agonist alone” has its median near 0.99; the highest 2% begin near 2.6. The sample as a whole holds a higher share of the highest values than the screen did.

For test [1], the system named is RAW-Dual. The experiment in a line: NF-kB SEAP reporter activity, fold change vs agonist alone; higher = enhanced NF-kB activity. The note with it: library stock concentration (final ~1000-fold dilution): 10 mM. In outline: (§1)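 Reporter activity is given as fold change relative to agonist-alone wells. To measure it, 50 nL of library stock was pin-tooled onto RAW-Dual macrophages (50,000 cells/well, DMEM, 384-well plates), a PRR agonist followed 1 h later, and cells stayed at 37 °C, 5% CO2. Twenty hours on, supernatant was assayed for IRF (QuantiLuc luminescence) and NF-κB (QuantiBlue, 620 nm absorbance), and wells under 70% of agonist-control IncuCyte confluency in both mask sets were marked cytotoxic.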

Test [2] deals with RAW-Dual. The experiment in a line: NF-kB SEAP reporter activity, fold change vs agonist alone; cytotoxicity flag (confluency mask): not cytotoxic; higher = enhanced NF-kB activity. In outline: as §1
Test [3] has as its system RAW-Dual. The test can be described thus: NF-kB SEAP reporter activity, fold change vs agonist alone; cytotoxicity flag (confluency mask): cytotoxic (confluency <70% of control); higher = enhanced NF-kB activity. In outline:
as §1

Where [4] appears, read: cytotoxicity flag (confluency mask): not cytotoxic, agonist: Imiquimod (TLR7) […].
[5] abbreviates: cytotoxicity flag (confluency mask): not cytotoxic, agonist: MPLA (TLR4) […].
Setting [6] is: agonist: ODN 1826 (TLR9) 0.5 ug/mL.
Setting [7] is: agonist: Pam2CSK4 (TLR2/6) 0.1 ug/mL.
The mark [8] stands for this setting: agonist: Pam3CSK4 (TLR2/1) 0.1 ug/mL.

Consider `O.O=c1c(O)c(-c2ccc(O)cc2O)oc2cc(O)cc(O)c12`, for which the “NF-kB SEAP reporter activity” value in test [1] (setting [4]) is 0.957; in test [1] (setting [5]), 1.05.

For `O.O=c1c(O)c(-c2ccc(O)cc2O)oc2cc(O)cc(O)c12` (library stock concentration (final ~1000-fold dilution): 10 mM), the “NF-kB SEAP reporter activity” value in test [2] (agonist: LPS (TLR4) 0.1 ug/mL) was determined as 1.52; in test [2] (setting [6]), 1.13; in test [2] (setting [7]), 1.15; in test [2] (setting [8]) it was 1.18.

On to `COCCCOc1cc(CC(CC(N)C(O)CC(C(=O)NCC(C)(C)C(N)=O)C(C)C)C(C)C)ccc1OC` (stereo not drawn) (library stock concentration (final ~1000-fold dilution): 10 mM), for which the “NF-kB SEAP reporter activity” value was 1.36 and 1.31 in test [2] (agonist: LPS (TLR4) 0.1 ug/mL); 1.57 and 0.983 in test [2] (setting [6]); 1.09 and 0.934 in test [2] (setting [7]); 1.04 and 1.06 in test [2] (setting [8]).

Turning to `CC1=NN(c2ccc(C)c(C)c2)C(=O)/C1=N\Nc1cccc(-c2cccc(C(=O)O)c2)c1O.NCCO.NCCO` (library stock concentration (final ~1000-fold dilution): 10 mM), the “NF-kB SEAP reporter activity” value in test [2] (agonist: LPS (TLR4) 0.1 ug/mL) was found to be 2.92; in test [2] (setting [6]) it was 1.31; in test [2] (setting [7]) it was 1.58; in test [2] (setting [8]), 1.34.

For `CC1=NN(c2ccc(C)c(C)c2)C(=O)/C1=N\Nc1cccc(-c2cccc(C(=O)O)c2)c1O.NCCO.NCCO`, the “NF-kB SEAP reporter activity” value in test [1] (setting [4]) is 1.57; in test [1] (setting [5]), 1.64.

Take `Cc1ncc(Cl)cc1NCc1ccc(C(=O)NC(CC2CCCC2)C(=O)NC2CC2)s1` (stereo not drawn) (library stock concentration (final ~1000-fold dilution): 10 mM): the “NF-kB SEAP reporter activity” value in test [2] (agonist: LPS (TLR4) 0.1 ug/mL) was 0.894; in test [2] (setting [6]), 0.742; in test [2] (setting [7]) it was 0.85; in test [2] (setting [8]), 0.698.

Take `Cc1ncc(Cl)cc1NCc1ccc(C(=O)NC(CC2CCCC2)C(=O)NC2CC2)s1` (stereo not drawn): the “NF-kB SEAP reporter activity” value in test [1] (setting [4]) came out at 0.865; in test [1] (setting [5]), 0.987.

On to `Cc1cc(C)c(CN2CCc3c(Cl)cc(-c4c(C)noc4C)c(Cl)c3C2=O)c(=O)[nH]1` (library stock concentration (final ~1000-fold dilution): 10 mM), for which the “NF-kB SEAP reporter activity” value is 2.16 in test [2] (agonist: LPS (TLR4) 0.1 ug/mL), 1.51 in test [2] (setting [6]), 0.917 in test [2] (setting [7]) and 0.98 in test [2] (setting [8]).

For `Cc1cc(C)c(CN2CCc3c(Cl)cc(-c4c(C)noc4C)c(Cl)c3C2=O)c(=O)[nH]1`, the figures for the “NF-kB SEAP reporter activity” value in test [1] (setting [4]) and in test [1] (setting [5]) were 1.24 and 1.64, respectively.

For the compound `C=C(C)C1CCC2(C(=O)O)CCC3(C)C(CCC4C5(C)CCC(OC(=O)CC(C)(C)C(=O)O)C(C)(C)C5CCC43C)C12` (stereo not drawn) (library stock concentration (final ~1000-fold dilution): 10 mM), the “NF-kB SEAP reporter activity” value amounted to 1.79 in test [3] (agonist: LPS (TLR4) 0.1 ug/mL), 0.735 in test [3] (setting [6]), 0.295 in test [3] (setting [7]) and 0.532 in test [3] (setting [8]).

Consider `C=C(C)C1CCC2(C(=O)O)CCC3(C)C(CCC4C5(C)CCC(OC(=O)CC(C)(C)C(=O)O)C(C)(C)C5CCC43C)C12` (stereo not drawn), for which the “NF-kB SEAP reporter activity” value in test [1] (cytotoxicity flag (confluency mask): cytotoxic (confluency <70% of control), agonist: Imiquimod (TLR7) […]) was determined as 0.823; in test [1] (cytotoxicity flag (confluency mask): cytotoxic (confluency <70% of control), agonist: MPLA (TLR4) […]), 1.07.

For the compound `CCN(CC)Cc1ccc(C(=O)N(CCc2ccccc2OC)C2CCNC2)cc1` (stereo not drawn) (library stock concentration (final ~1000-fold dilution): 10 mM), the “NF-kB SEAP reporter activity” value in test [2] (agonist: LPS (TLR4) 0.1 ug/mL) amounted to 0.9; in test [2] (setting [6]) it was 0.312; in test [2] (setting [7]), 0.883; in test [2] (setting [8]), 0.613.
